The record followed here is PubChem BioAssay AID1851 (National Center for Advancing Translational Sciences (NCATS), 2009).

Screen size: about 16,000 compounds; about 2,600 (16%) were called active. Not shown: some 20% with an inconclusive outcome. The list is a sample of the results. A number with no mark means an inactive call. The call rests on the fitted dose curve; in most records, active means well fitted curve in the direction sought with a large enough effect; inconclusive means small, poorly fitted or top-dose-only effect, or effect the other way; inactive means no such curve, though single readings can be large or run the other way.
On the % scale 0 is the no-effect control and ±100 the full control effect.

This experiment deals with Cytochrome P450 2D6 (Homo sapiens) (UniProt P10635). Nature of the experiment: Cytochrome panel assay with activity outcomes. The conditions noted are these: recombinant CYP, pro-luciferin dealkylation, luminescence, p450-cyp2d6; series mostly up to 57.1 µM; activity, negative = inhibition: at the top concentration.
Cytochrome P450 2D6 (Homo sapiens), sequence (P10635 whole entry, looked up): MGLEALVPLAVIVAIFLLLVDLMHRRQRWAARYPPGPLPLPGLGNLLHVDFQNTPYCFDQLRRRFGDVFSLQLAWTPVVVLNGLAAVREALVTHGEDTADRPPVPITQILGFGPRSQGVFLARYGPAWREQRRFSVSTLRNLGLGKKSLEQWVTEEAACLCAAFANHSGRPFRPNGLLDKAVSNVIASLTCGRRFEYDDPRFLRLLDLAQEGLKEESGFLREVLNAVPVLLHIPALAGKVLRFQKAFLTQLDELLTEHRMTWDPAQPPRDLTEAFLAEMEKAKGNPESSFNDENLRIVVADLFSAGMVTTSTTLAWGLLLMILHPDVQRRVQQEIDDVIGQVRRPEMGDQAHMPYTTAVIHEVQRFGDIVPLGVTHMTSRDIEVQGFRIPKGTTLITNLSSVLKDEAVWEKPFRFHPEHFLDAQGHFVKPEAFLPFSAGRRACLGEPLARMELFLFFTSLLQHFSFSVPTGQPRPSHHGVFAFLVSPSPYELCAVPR
In the case of `O=C(Nc1ccc(Cl)cc1)NC1CCCCC1`, the “activity, negative = inhibition” value was -2.71%.

The AC50 is the concentration at which the activity in the assay is half-maximal. For `COCCn1c(=O)c(-c2cccc(C#N)c2)nc2cnc(OCc3ccccc3)nc21`, the “activity, negative = inhibition” value is -16.4%. Still for that read-out and setting: as for `CC1(C)Cc2c(sc3c2C(=O)N(c2ccccc2)C2=NCCN23)CS1`, the figure is -11.5%; as for `O=C(O)c1nc(-c2ccccc2)[nH]c1C(=O)O`, -20.9% [at 11.4 µM]. As to `c1ccc(C(c2ccccc2)N2CC[C@@]3(CCCNC3)C2)cc1`, the concentration at half-maximal activity (AC50) is 15.8 µM (active). In the case of `CCOC(=O)N1N=C(c2ccccc2)CC1(O)C(F)(F)F` (stereo not given), the “activity, negative = inhibition” value is 3.62%.

Consider `CC1CCCN(C(=O)c2sc3cc([N+](=O)[O-])ccc3c2Cl)C1` (stereo not given), for which the AC50 was 10 µM (active). In the case of `NC(=O)[C@H]1CC2(CC(c3cccc(NC(=O)c4ccccc4)c3)=NO2)CN1C(=O)[C@H]1CCC(=O)N1` (stereo not given in full), the “activity, negative = inhibition” value was 0.596%.

`O=C1C2Sc3[nH]c(=O)sc3C(c3ccccc3)C2C(=O)N1c1ccccc1` (stereo not given): the “activity, negative = inhibition” value was -14.8%. As to `CCOC(=O)CSc1n[nH]c(NC(=O)c2ccccc2)n1`, the “activity, negative = inhibition” value was -2.06%. Regarding `CC1CCN(CC(=O)N2c3ccccc3Sc3cc4ccccc4cc32)CC1`, the AC50 is 3.98 µM (active). The same measure, in the same setting: as for `NCCCCCCNS(=O)(=O)c1cccc2c(Cl)cccc12`, the figure is 12.6 µM (active). For `CSc1nsc(SC)c1NC(=O)Nc1ccccn1`, the “activity, negative = inhibition” value was 20.4%. Same read-out and setting: as for `CCOC(=O)NC(NC(=O)OCC)C(=O)c1ccc(F)cc1`, the figure is 3.08%.

Consider `O=C1CC2(CCCC2)CC(=O)N1CCNC[C@H]1COc2ccccc2O1`, for which the AC50 is 0.126 µM (active). As to `Cc1cccc(CN2CCN([C@@H](c3ccccc3)c3ccc(Cl)cc3)CC2)c1`, the AC50 was 3.16 µM (active).

As for `O=c1ncn(-c2ccccc2F)c2ncccc12`, the “activity, negative = inhibition” value was 23.3%. As to `N[C@@H](C(=O)O)c1ccc(O)c(C(=O)O)c1`, the “activity, negative = inhibition” value is -5.56%. Same read-out and setting: as for `CC(C)n1cc(/C=C2/SC(=O)N(CC(=O)Nc3ccc4c(c3)OCO4)C2=O)c2ccccc21`, the figure is -9.43%.

For `CC(=O)NN1C(=O)c2ccc(Oc3cccc([N+](=O)[O-])c3)cc2C1=O`, the “activity, negative = inhibition” value is -9.46%. On the same count and under the same terms, as for `COc1ccc(/C=C(\C#N)C(=O)NCC2CCCO2)cc1OC` (stereo not given), the figure is -7.32%; as for `N[C@@H](CSS(=O)(=O)O)C(=O)O`, -1.36%; as for `Cc1cc(C)c2c(=O)[nH]c(SCC(=O)N(C)C)nc2n1`, 4.04%. Regarding `CS(=O)(=O)Nc1cccc(-c2ccc3ncnc(N4CCNCC4)c3c2)c1`, the “activity, negative = inhibition” value was 3%. The same measure, in the same setting: as for `Cc1noc(C)c1-c1ccc2ncnc(N3CCN(C)CC3)c2c1`, the figure is -1.17%; as for `CCN(CC)c1ccc(NC(=O)CN2CCN(c3ccccc3F)CC2)cc1`, -23.1%; as for `Cc1ccc(-n2[nH]c(C)c(C=Nc3ccc4[nH]c(=O)[nH]c4c3)c2=O)cc1C`, -6.33%. Same read-out and setting: as for `Nc1ccc2c3c(cccc13)C(=O)NC2=O`, the figure is -2.93%. Same read-out and setting: as for `COCCn1nc2cc(C(=O)NCC34CC5CC(CC(C5)C3)C4)ccc2c1OC`, the figure is -16.5%. Turning to `Cc1ccc(CS(=O)(=O)CCC(=O)NCc2ccccn2)cc1`, the “activity, negative = inhibition” value was 2.91%. The same measure, in the same setting: as for `CC1=CC(=C2C(=O)c3ccccc3C2=O)C=C(C)O1`, the figure is -1.34%; as for `CCCn1cnc2c(SCC(=O)O)nc(N)nc21`, 7.62% [at 11.4 µM].

As to `c1cn(-c2ccnc(-c3ccc4c(c3)OCO4)n2)cn1`, the AC50 is 3.16 µM (active). On to `C#CCOCCCC(=O)O`, for which the “activity, negative = inhibition” value is 15.7% [at 11.4 µM]. The same measure, in the same setting: as for `Cc1nn(C)cc1C(=O)NNC(=S)Nc1ccccc1`, the figure is -1.67%.

`Cn1c(=O)n(-c2ccc(Cl)cc2)c(=O)c2c3c(sc21)COC(C)(C)C3`: the “activity, negative = inhibition” value was 7.91%. On the same count and under the same terms, as for `O=C(c1ccccc1)c1ccc2nc(-c3ccc(NC(=O)c4ccccc4F)cc3)[nH]c2c1`, the figure is -12.1%. Take `N#Cc1ccc(C2=NC(C(F)(F)F)(C(F)(F)F)c3c(n(Cc4ccco4)c(=O)[nH]c3=O)N2)cc1`: the AC50 result was “inactive”. The same measure, in the same setting: as for `CC(C)(C)NC[C@@H](O)COc1ccccc1C1CCCC1`, the figure is 2.51 µM (active). Consider `CCCNC(=O)OC[C@H]1O[C@@H](CCO/N=C\[C@@H](NS(=O)(=O)c2ccc(C)cc2)[C@H](C)/C=C\CC(=O)OC)C=C[C@@H]1Oc1ccc(OC)cc1`, for which the activity, negative = inhibition is -7.16% [at 11.4 µM]. With `c1nc(NCCN2CCOCC2)c2cc(-c3ccoc3)ccc2n1`, the AC50 is 2 µM (active).

Consider `CCN1CCN(C(=O)C2c3cc(OC)c(OC)cc3C(=O)N3CCc4ccccc4C23)CC1` (stereo not given), for which the “activity, negative = inhibition” value was 6.87%. The same measure, in the same setting: as for `CCN(CC)CCCN(Cc1cc2ccc(C)c(C)c2[nH]c1=O)C(=O)NC1CCCCC1`, the figure is -20.3%; as for `O=C(CCc1ccccc1)Nc1ncn[nH]1`, -0.385%. Regarding `COC(=O)c1cc2c(ccn2-c2ccc(F)cc2)n1C(C)C`, the “activity, negative = inhibition” value is -24.7%. On the same count and under the same terms, as for `O=C(O)C(=O)/C=C(\O)c1ccc(Br)cc1`, the figure is -0.0145% [at 11.4 µM]; as for `c1c[nH]c(CN2CCN(Cc3ncc[nH]3)CC2)n1`, -3.74% [at 11.4 µM]; as for `Cc1onc(-c2ccccc2)c1C(=O)NC(CC(=O)O)c1ccc(OC(C)C)cc1` (stereo not given), 3.77%.

In the case of `CCCC[C@H]1C[C@@H]1[C@@H]1N(P(=O)(c2ccccc2)c2ccccc2)[C@](CO)(c2ccccc2)CC12CC2`, the AC50 is 2.51 µM (active).

`COc1ccc(Oc2ncc3nc(-c4cccc(C#N)c4)c(=O)n(Cc4cccc(OC)c4)c3n2)cc1`: the “activity, negative = inhibition” value was -1.33%. With `O=C(OC(C(=O)NC1CCCC1)c1ccncc1)C1=Cc2ccccc2OC1` (stereo not given), the “activity, negative = inhibition” value is 0.043%. Regarding `Cc1cccc(Nc2ccccc2C(=O)OCC(=O)N(C)C2CCS(=O)(=O)C2)c1C` (stereo not given), the “activity, negative = inhibition” value was -27.8%. As to `COc1ccc(-n2c(=O)c(-c3ccc(F)cc3)nc3cnc(N4CCOCC4)nc32)cc1`, the “activity, negative = inhibition” value is -6.08%. Take `O=C(O)CSc1cc(C(F)(F)F)nc(-c2ccccn2)n1`: the “activity, negative = inhibition” value was -6.18%. On the same count and under the same terms, as for `O=C(O)c1cscc1Cc1cccs1`, the figure is 14.2% [at 11.4 µM]; as for `COc1ccc(C(=O)COC(=O)c2ccc(NC(=O)c3ccccc3)cc2)cc1`, 0.145%. Turning to `Cc1c(OCC(F)(F)F)ccnc1CSc1nc2ccccc2[nH]1`, the AC50 is 0.398 µM (active). In the case of `COC(=O)c1[nH]c2ccc(Br)cc2c1NC(=O)Oc1ccccc1`, the “activity, negative = inhibition” value is -5.73%. As to `COc1ccc(S(=O)(=O)N2CCC[C@H]2C(=O)NC2=NCCS2)cc1`, the “activity, negative = inhibition” value was -22%. Still for that read-out and setting: as for `COc1ncc2ncc(=O)n(CCC#N)c2n1`, the figure is 11.5%.
